Compounds without any hit were thinned out: in the full panel of roughly 83,000, 20% have a hit.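 A percent growth of 40 corresponds to 60% growth inhibition; 0 means no net growth; -100 means all cells died. Active threshold: below 10.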 Active and inactive are the calls of the source.
Experiments:
Assay in all cases: NCI-60 one-dose screen, 48 h (100 = growth as untreated, 0 = no growth, -100 = all killed)
Conditions in all cases: 10 µM unless noted
HCT-15 colon = tested on: HCT-15 colon
HT29 colon = tested on: HT29 colon
SNB-75 CNS = tested on: SNB-75 CNS
U251 CNS = tested on: U251 CNS
PC-3 prostate = tested on: PC-3 prostate
SK-MEL-5 melanoma = tested on: SK-MEL-5 melanoma
UACC-62 melanoma = tested on: UACC-62 melanoma
LOX IMVI melanoma = tested on: LOX IMVI melanoma
SK-MEL-28 melanoma = tested on: SK-MEL-28 melanoma
SK-MEL-2 melanoma = tested on: SK-MEL-2 melanoma
EKVX NSCLC = tested on: EKVX NSCLC
SN12C renal = tested on: SN12C renal
UO-31 renal = tested on: UO-31 renal
TK-10 renal = tested on: TK-10 renal
ACHN renal = tested on: ACHN renal
CAKI-1 renal = tested on: CAKI-1 renal
A498 renal = tested on: A498 renal
CCRF-CEM leukemia = tested on: CCRF-CEM leukemia
MOLT-4 leukemia = tested on: MOLT-4 leukemia

Measured: growth

O=C(Nc1ccc(F)cc1F)c1cc(F)ccc1O
active: SK-MEL-5 melanoma -59.1% | UACC-62 melanoma -0.318% | LOX IMVI melanoma 9.88% | SK-MEL-2 melanoma -20% | SN12C renal -3.45% | UO-31 renal -16.1% | ACHN renal 7.4% | CAKI-1 renal 3.45% | A498 renal -37.5% | MOLT-4 leukemia 5.84%
inactive: HCT-15 colon 12.4% | HT29 colon 93.4% | SNB-75 CNS 10.6% | U251 CNS 10.6% | PC-3 prostate 13.5% | SK-MEL-28 melanoma 21.9% | EKVX NSCLC 64.2% | TK-10 renal 22.9% | CCRF-CEM leukemia 30.4%

C=C1C(=O)O[C@H]2[C@H]1CC/C(COC(=O)CCSSCCC(=O)OC/C1=C/CC[C@@]3(C)O[C@H]3[C@H]3OC(=O)C(=C)[C@@H]3CC1)=C\CC[C@@]1(C)O[C@@H]21
active: HCT-15 colon -74.2% | HT29 colon -78.7% | U251 CNS -12% | PC-3 prostate -11.6% | LOX IMVI melanoma -75.8% | SK-MEL-28 melanoma -42.8% | SN12C renal -45.8% | UO-31 renal -88.1% | TK-10 renal -33.8% | ACHN renal -85.2% | CCRF-CEM leukemia -23.6% | MOLT-4 leukemia -26.8%
inactive: SNB-75 CNS 52.5% | SK-MEL-5 melanoma 41.7% | UACC-62 melanoma 36.7% | SK-MEL-2 melanoma 52.4% | EKVX NSCLC 12.6% | CAKI-1 renal 20.3% | A498 renal 72.9%

C#C[C@]1(O)CC[C@H]2[C@@H]3CC=C4c5sc(Nc6ccccc6)nc5CC[C@]4(C)[C@H]3CC[C@@]21C
inactive: U251 CNS 13.8% | PC-3 prostate 10.4% | SK-MEL-5 melanoma 14.2% | UACC-62 melanoma 19.6% | SK-MEL-2 melanoma 16.7% | EKVX NSCLC 36.3% | SN12C renal 29.2% | UO-31 renal 13.5% | TK-10 renal 56.8% | ACHN renal 20.1% | CAKI-1 renal 21.5%
active: HCT-15 colon -28.1% | HT29 colon 6.31% | SNB-75 CNS -22.2% | LOX IMVI melanoma -6.23% | SK-MEL-28 melanoma -19.9% | A498 renal -37.1% | CCRF-CEM leukemia 6.66% | MOLT-4 leukemia 7.73%

COc1cc(C(=O)c2cnc(-c3c[nH]c4cccc(C)c34)[nH]2)cc(OC)c1OC
active: HT29 colon 6.72% | SK-MEL-5 melanoma -30.7% | CAKI-1 renal 6.61% | A498 renal -12% | CCRF-CEM leukemia 6.39% | MOLT-4 leukemia 8.85%
inactive: HCT-15 colon 12% | SNB-75 CNS 20.3% | U251 CNS 17.7% | PC-3 prostate 19.4% | UACC-62 melanoma 32.6% | LOX IMVI melanoma 24.9% | SK-MEL-28 melanoma 59.3% | SK-MEL-2 melanoma 35% | SN12C renal 28.1% | UO-31 renal 17% | TK-10 renal 43.8% | ACHN renal 26.4%

COc1ccc(NC2=C(Br)C(=O)C(C)=C(C)C2=O)cc1
inactive: HCT-15 colon 91.6% | HT29 colon 117% | SNB-75 CNS 72% | U251 CNS 88.3% | SK-MEL-5 melanoma 92.3% | UACC-62 melanoma 84.4% | SK-MEL-28 melanoma 103% | SK-MEL-2 melanoma 92.4% | EKVX NSCLC 83.5% | SN12C renal 79.6% | UO-31 renal 74% | TK-10 renal 172% | ACHN renal 85.6% | CAKI-1 renal 94.9% | A498 renal 93.5%
active: LOX IMVI melanoma -35.6% | CCRF-CEM leukemia -13.8% | MOLT-4 leukemia -9.34%

Cc1cccc(NC2=C(Cl)C(=O)c3nc(C)ccc3C2=O)c1
inactive: HT29 colon 115% | U251 CNS 32.8% | PC-3 prostate 24.6% | EKVX NSCLC 75.7% | TK-10 renal 123% | A498 renal 42.1%
active: HCT-15 colon -54.8% | SNB-75 CNS -64.9% | SK-MEL-5 melanoma -93% | UACC-62 melanoma -67% | LOX IMVI melanoma -54.6% | SK-MEL-28 melanoma -54.5% | SK-MEL-2 melanoma -9.34% | SN12C renal -71.2% | UO-31 renal -93.3% | ACHN renal -98.3% | CAKI-1 renal -33.1% | CCRF-CEM leukemia 3.19% | MOLT-4 leukemia -22.1%

C=C(C)[C@@H]1CC[C@]2(N=C=O)CC[C@]3(C)[C@H](CC[C@@H]4[C@@]5(C)Cc6c([nH]c7ccccc67)C(C)(C)[C@@H]5CC[C@]43C)[C@@H]12
inactive: HCT-15 colon 47% | HT29 colon 98.5% | SNB-75 CNS 79.8% | U251 CNS 65.4% | PC-3 prostate 40.3% | SK-MEL-5 melanoma 101% | UACC-62 melanoma 101% | LOX IMVI melanoma 87.7% | SK-MEL-28 melanoma 106% | SK-MEL-2 melanoma 108% | EKVX NSCLC 89% | SN12C renal 72.4% | UO-31 renal 64.8% | TK-10 renal 21.1% | ACHN renal 99% | CAKI-1 renal 69.9% | A498 renal 137% | CCRF-CEM leukemia 67.6% | MOLT-4 leukemia 61.4%

CCCCC[C@H](O)C/C=C1/C(=O)C=C[C@@H]1C/C=C\CCCC(=O)OC
active: HT29 colon 3.13% | LOX IMVI melanoma -43.2% | CCRF-CEM leukemia 2.62%
inactive: HCT-15 colon 20.8% | SNB-75 CNS 96.5% | U251 CNS 45.5% | PC-3 prostate 26.5% | SK-MEL-5 melanoma 38% | UACC-62 melanoma 13.6% | SK-MEL-28 melanoma 28.3% | SK-MEL-2 melanoma 89.2% | EKVX NSCLC 103% | SN12C renal 11.5% | UO-31 renal 81.5% | TK-10 renal 82.3% | ACHN renal 75.9% | CAKI-1 renal 60.5% | A498 renal 97.5% | MOLT-4 leukemia 20.2%

Cc1ccc(/C=N\NC(=O)c2[nH]c3ccc(F)cc3c2-c2ccccc2)cc1
active: HT29 colon 2.07% | SK-MEL-5 melanoma -17.1% | CAKI-1 renal 1.21%
inactive: HCT-15 colon 24.1% | SNB-75 CNS 13.7% | U251 CNS 12.4% | PC-3 prostate 15% | UACC-62 melanoma 44.9% | LOX IMVI melanoma 26.5% | SK-MEL-28 melanoma 71.5% | SK-MEL-2 melanoma 23.2% | EKVX NSCLC 38% | SN12C renal 41.5% | UO-31 renal 32.1% | TK-10 renal 72.5% | ACHN renal 38.5% | A498 renal 19% | CCRF-CEM leukemia 18.4% | MOLT-4 leukemia 28.2%

CCCCCCCCCCCCCCCCCCOc1ccccc1CC(=O)OCC[N+](CC)(CC)CC
active: SK-MEL-5 melanoma -3.62% | LOX IMVI melanoma -57.6% | SK-MEL-2 melanoma -10.1%
inactive: HCT-15 colon 80.9% | HT29 colon 13.1% | SNB-75 CNS 22.5% | U251 CNS 14.4% | PC-3 prostate 18.3% | UACC-62 melanoma 21.4% | SK-MEL-28 melanoma 31.5% | EKVX NSCLC 43.4% | SN12C renal 15.2% | UO-31 renal 89.5% | TK-10 renal 38.5% | ACHN renal 64.4% | CAKI-1 renal 35.6% | A498 renal 65.9% | CCRF-CEM leukemia 15.7% | MOLT-4 leukemia 12.8%

COc1ccc2[nH]c(-c3ccccc3)c(/C=C(\C#N)S(=O)(=O)c3ccccc3)c2c1
inactive: HCT-15 colon 39.3% | HT29 colon 21% | SNB-75 CNS 48.1% | U251 CNS 39% | PC-3 prostate 49.6% | SK-MEL-5 melanoma 14.9% | UACC-62 melanoma 42.1% | LOX IMVI melanoma 61.2% | SK-MEL-28 melanoma 53.4% | SK-MEL-2 melanoma 87% | EKVX NSCLC 56.7% | SN12C renal 67% | UO-31 renal 70.2% | TK-10 renal 92.4% | ACHN renal 71.6% | CAKI-1 renal 76.6% | A498 renal 57.2% | CCRF-CEM leukemia 36.2% | MOLT-4 leukemia 17.4%

CC1(C)C2CC1C1(/C=N\Nc3ccccc3)C(C2)C(C#N)(C#N)C1(C#N)C#N (stereo not given)
inactive: HCT-15 colon 87.3% | HT29 colon 102% | SNB-75 CNS 91.4% | U251 CNS 94.8% | PC-3 prostate 72.2% | UACC-62 melanoma 58.5% | LOX IMVI melanoma 52.2% | SK-MEL-28 melanoma 106% | SK-MEL-2 melanoma 92.7% | EKVX NSCLC 89% | SN12C renal 90% | UO-31 renal 66.6% | TK-10 renal 133% | ACHN renal 75.9% | CAKI-1 renal 70.1% | A498 renal 97.1% | CCRF-CEM leukemia 83.7% | MOLT-4 leukemia 95.7%
